In the library only some 1.5% were active in any assay of this set; here they are far more common.
3CLpro inhibitor: SARS-CoV 3CLpro protease inhibition; P0C6X7; recombinant SARS-CoV 3CLpro, quenched FRET peptide cleavage; inhibition, % at 6 µM; 290,000 compounds, 0.14% hits; AID 1706; in the data active = inhibition above about 12%
VHR inh abs: inhibitors of human VHR1 phosphatase (DUSP3); recombinant VHR phosphatase, pNPP absorbance; inhibition, % at 13.3 µM; 290,000 compounds, 0.52% hits; AID 1654; in the data active = inhibition above about 50%
Target sequence (P51452 whole entry, looked up): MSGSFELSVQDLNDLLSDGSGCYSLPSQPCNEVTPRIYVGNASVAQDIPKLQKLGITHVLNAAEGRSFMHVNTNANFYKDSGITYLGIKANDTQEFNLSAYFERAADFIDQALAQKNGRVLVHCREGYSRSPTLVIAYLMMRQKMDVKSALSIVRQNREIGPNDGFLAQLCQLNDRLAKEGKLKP
MazF activator: increases E. coli MazEF RNase cleavage of RNA. P0AE70. FAM/BHQ RNA-DNA oligo cleavage fluorescence, 5 h. activation, % at 20 µM. 350,000 compounds, 0.32% hits. AID 504720; in the data active = activation above about 50%
Target sequence (P0AE70 whole entry, looked up): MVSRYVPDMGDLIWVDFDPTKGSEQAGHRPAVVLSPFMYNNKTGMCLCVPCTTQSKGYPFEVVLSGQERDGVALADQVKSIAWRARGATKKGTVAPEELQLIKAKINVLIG
PrPC TRFRET: cell surface PrPC inhibition, primary TR-FRET screen | TR-FRET read-out | P04156 | 370,000 compounds, 0.43% hits | inhibition, % at 13.8 µM; in the data active = inhibition above about 24%; also: 0% = median of the test wells and 100% = reference compound wells
PrP 5UTR inh: inhibition of PrP 5' UTR reporter expression; 340,000 compounds, 0.35% hits; cell-based PrP 5' UTR mRNA reporter, plate reader; inhibition, % (test concentration not listed); in the data active = inhibition above about 52%; also: 0 = median of the neutral control wells
Mtb hypoxia inh: reduces hypoxia-regulated biosensor signal in M. tuberculosis. fluorescence inhibition, % (test concentration not listed). M. tuberculosis hypoxia-regulated fluorescent reporter, fluorescence. 300,000 compounds, 0.1% hits; in the data active = fluorescence inhibition mostly above about 23%, no sharp cut-off; inactive = mostly below about 17%
An asterisk follows results filed as active; i = inactive; · = no result shown; + = active, no number.

SMILES	3CLpro inhibitor	VHR inh abs	MazF activator	PrPC TRFRET	PrP 5UTR inh	Mtb hypoxia inh
O=C(Cn1c(/C=C/c2ccccc2)nc2ccccc21)Nc1ccc(F)cc1	-4.4	50.8*	6.3	0.2	-67.3	15.9
COc1ccc(-c2cc(C(=O)Nc3ccc(F)cc3F)no2)cc1	-5.2	54.7*	-18.2	8.4	-27.9	2.7
COc1ccc(N2CCN(C3CCCN(Cc4ccc(F)cc4Cl)C3)CC2)cc1 (stereo unspecified)	1.3	51.3*	3.9	-6.3	2.0	-0.8
O=C(CSc1n[nH]c(-c2ccccc2O)n1)N1CCCc2ccccc21	0.6	51.7*	8.4	-2.2	-8.8	5.8
COC(=O)C1C2SC(C)(C)C(C(=O)OC)N2C(=O)N1Cc1nc2ccccc2s1 (stereo unspecified)	·	·	·	·	·	2.3
CCCCC(=O)Nc1ccc(C(=O)Nc2ccc(OC)cc2[N+](=O)[O-])cc1	1.6	13.6	742.7*	-12.9	-30.6	16.1
Cc1cc(C(=O)Nc2ccc(Br)cc2F)n(-c2ccccc2)n1	-3.6	58.1*	2.0	-2.5	-6.4	7.7
CCOc1cc(C=NN2C(=O)NC3(CCCCC3)C2=O)cc(Br)c1O	·	·	·	·	·	4.8
COc1ccc(C(C)=O)cc1CSc1nnc(-c2ccncc2)n1C	0.1	-10.8	-7.1	-9.3	-22.1	-0.2
Cc1cccc(N(C(=O)CNC(=O)c2cccs2)C(C(=O)NC2CCCC2)c2cccnc2)c1 (stereo unspecified)	0.5	56.7*	4.6	-6.8	8.8	3.0
COc1ccccc1N1CCN(/N=C/C=C/c2ccccc2[N+](=O)[O-])CC1	-0.1	50.1*	4.5	0.7	-19.8	·
CC(C)NC(=O)c1ccc(CSCc2ccccc2Cl)o1	-3.0	56.9*	1.6	16.4	-17.9	4.9
CCOc1cc(C=NNC(=O)CSc2nncn2C)ccc1OCc1cccc(C)c1	·	·	·	·	·	8.9
COc1ccc(CCN2CC(C(=O)N(C)Cc3ccccc3OC)CCC2=O)cc1 (stereo unspecified)	-5.6	52.7*	-13.3	4.0	-37.9	-3.5
O=C(NN=Cc1cccc(Oc2ccccc2)c1)c1ccccc1Br	·	·	·	·	·	3.6
CCCCN1C(=O)/C(=C/C=C2\Oc3ccccc3N2CC)SC1=S	2.2	19.8	i	-14.7	-23.0	8.5
CCCN1C(=O)C(NC(C)=O)c2ccccc21 (stereo unspecified)	-2.4	-18.0	6.4	-2.3	-22.1	5.1
CCOC(=O)[C@]12Cc3cc(C)ccc3[C@H]1N(CCC(=O)OC)C(=O)c1ccccc12	·	·	·	11.0	·	·
COC(=O)c1ccc(C(NC(=O)c2ccco2)[C@]2(C)CC2C2CCCCC2)cc1 (stereo partly specified)	·	·	·	·	·	-1.7
COc1ccc(Nc2nc(-c3cc4cccc(OC)c4oc3=O)cs2)cc1	1.5	-4.5	1.7	4.1	-23.3	-8.7
COc1ccc(C2Nc3ccccc3C(=O)N2NC(C)=O)c(OC)c1 (stereo unspecified)	-1.8	52.6*	-2.0	6.8	-2.2	-10.2
O=C(N/N=C/c1cc([N+](=O)[O-])ccc1N1CCNCC1)c1ccc([N+](=O)[O-])cc1	-5.1	52.1*	2.6	-36.9	-3.5	·
COc1ccc(OC)c(N=c2oc3c(OC)cccc3cc2C(=O)NCc2ccco2)c1	·	15.4	75.5*	1.9	-18.0	9.5
CC(=O)N1c2ccc(S(=O)(=O)N3CCCCC3)cc2CC1C(=O)NCc1ccccc1C (stereo unspecified)	-3.5	52.1*	12.0	-1.4	-5.2	5.0
O=C(Cc1ccc(-n2c(=O)c3ccccc3n(Cc3ccc(F)cc3)c2=O)cc1)NCC1CCCO1 (stereo unspecified)	1.5	-1.0	0.0	-8.5	-19.3	1.5
SMILES	3CLpro inhibitor	VHR inh abs	MazF activator	PrPC TRFRET	PrP 5UTR inh	Mtb hypoxia inh
O=C1C=C(c2ccc(OC(F)(F)F)cc2)CC(c2ccc(Cl)cc2)C1 (stereo unspecified)	·	·	·	·	·	10.0
CC(C)CC(N)c1csc(Nc2ccccn2)n1 (stereo unspecified)	·	·	·	9.9	·	·
O=S(=O)(c1ccccc1)N1N=C(c2ccccc2)CC1c1ccccc1F (stereo unspecified)	-0.1	53.0*	-6.8	-4.9	-11.8	-3.4
COc1ccc2c(c1)c(=O)oc1c(C)c(OCc3ccc(C(=O)O)cc3)ccc12	-1.0	51.9*	-27.8	·	-26.2	·
CCOC(=O)C(CC)n1cnc2c(nnn2-c2cccc(OC)c2)c1=O (stereo unspecified)	-8.9	53.0*	0.8	-1.2	-28.9	9.2
CC(=O)c1ccc(NC(=O)CO/N=C(\C)c2cccs2)cc1	2.4	-3.8	12.6	4.0	1.8	·
Cn1c(=O)n(Cc2ccccc2)c(=O)c2c1nc1n2CCCN1Cc1ccccc1	-2.7	14.6	11.1	0.9	-31.8	·
CCCCC(=O)N1CC=CC(c2ccc(OC)cc2)N(Cc2ccc(F)cc2)C(=O)C1 (stereo unspecified)	·	·	·	·	·	6.8
Cc1c(C(=O)N2CCCC2)oc2c1-c1nn(CC(=O)NCCCN3CCCCC3)cc1CC2	4.6	46.9	3.6	-4.1	12.8	4.0
CCC(C)NC(=O)N[C@@H](CCSC)C(=O)OC (stereo partly specified)	1.4	56.4*	-0.8	-0.9	-33.5	10.8
COc1ccc(NC(=O)C(C)N=C2NS(=O)(=O)c3ccccc32)cc1S(N)(=O)=O (stereo unspecified)	·	·	-4.2	4.4	-17.5	26.1*
